Activity calls are given as the source filed them.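 The calls were made as follows, unless noted: active = inhibition at or above 50% at 10 µM; inactive = inhibition below 50%.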

This note sets out measurements from PubChem BioAssay.

Test [1] in a line: inhibitors of TNFa-induced NFkB p65 translocation, primary screen, imaging, HUVEC, MLSMR starter and 10KST1 sets (AID 438;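 active = inhibition above 20% together with a positive visual image hit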;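 also: compound added about 3h40 before a 20 min TNFalpha stimulation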;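 as to inhibition: signal is the nuclear over cytoplasmic p65 intensity ratio per well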). The following applies: HUVEC TNFa-induced p65 nuclear translocation; cell count: measured here: nuclei count (cytotoxicity indicator), at 2.08 µM; inhibition: at 2 µM, stronger effect = higher value, 0% TNFa-plus-vehicle, 100% no-TNFa wells.
Test [2] in a line: inhibitors of mutant huntingtin aggregation, primary screen, imaging, exon1htt(103Q)mCFP cells, high-content imaging (AID 483;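 active = visual image review flags a hit and inhibition of aggregation exceeds 20%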;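 also: compound exposure lasted 3 days before fixation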;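 as to nuclei count: percent of the per-plate median nuclei count of sample wells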). Particulars: exon1htt(103Q)mCFP cell line, aggregate imaging, at 2 µM; inhibition of aggregation: stronger effect = higher value; nuclei count: measured here: cell count, toxicity.
Test [3] can be described thus: inhibitors of E-selectin induction by TNFa, primary screen, imaging, HUVEC, immunofluorescence, MLSMR starter and 10KST1 sets (AID 487;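 active = visually confirmed hit in the image check and inhibition above 20%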;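 as to inhibition: signal is fraction of cell area covered by stained E-selectin grains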;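 as to nuclei count: 100% = median nuclei count of all wells on the same plate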). The following applies: HUVEC TNFalpha-induced E-selectin immunofluorescence imaging, at 2 µM; inhibition: stronger effect = higher value; nuclei count: measured here: cell number, toxicity.
Test [4] concerns the target Voltage-gated potassium channel subunit beta-2 (Rattus norvegicus) (UniProt P62483). Nature of the test: KvBeta enzyme negative modulators, primary screen, biochemical, NADPH fluorescence (AID 622;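 active = fluorescence slope higher than the sample average by over 3 SD, cut at about -0.22 in these data, passing the limit was not always enough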;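 also: slope of raw intensity against log time taken from 70 to 1610 s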). The following applies: recombinant KvBeta, 4-cyanobenzaldehyde reduction, at 10 µM, stronger effect = higher value.
Test [5] shares this target. In words: KvBeta positive modulators, primary screen, biochemical, NADPH fluorescence (AID 623;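 active = NADPH fluorescence slope more negative than the mean of all samples by about 3 SD, 99.7% confidence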;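 also: fluorescence intensity change per second fitted from 20 to 320 s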). The following applies: Recombinant KvBeta, NADPH fluorescence decrease slope, 10 min; at 10 µM; stronger effect = lower value.
In test [6] the target is Alpha-2C adrenergic receptor (Homo sapiens) (UniProt P18825). Nature of the test: modulators of alpha2C/GIRK thallium flux, primary screen, cell-based, HEK293 alpha2C/GIRK1/2 (AID 624;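 active = fluorescence slope after compound addition differing from the mean of all screened samples at 99.7% confidence, in either direction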;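 also: slope of fluorescence ratio to pre-addition baseline per second over 15 to 24 s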). The following applies: thallium flux BTC fluorescence, at 10 µM, actives lie on both sides.
Sequence of Alpha-2C adrenergic receptor (Homo sapiens) (P18825 whole entry, looked up): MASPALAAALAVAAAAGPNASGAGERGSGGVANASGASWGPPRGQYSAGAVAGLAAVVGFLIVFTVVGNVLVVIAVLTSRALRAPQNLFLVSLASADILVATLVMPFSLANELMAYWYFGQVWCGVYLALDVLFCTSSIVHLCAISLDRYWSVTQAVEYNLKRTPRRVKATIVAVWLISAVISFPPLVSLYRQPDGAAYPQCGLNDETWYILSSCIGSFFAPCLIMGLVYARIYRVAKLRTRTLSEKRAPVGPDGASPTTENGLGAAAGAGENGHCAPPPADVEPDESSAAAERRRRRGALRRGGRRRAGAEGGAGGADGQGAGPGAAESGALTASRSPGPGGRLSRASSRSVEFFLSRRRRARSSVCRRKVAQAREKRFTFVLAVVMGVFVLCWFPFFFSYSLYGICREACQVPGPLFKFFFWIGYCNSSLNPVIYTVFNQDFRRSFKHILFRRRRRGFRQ
The nature of test [7]: inhibitors of Sendai virus-induced IRF3 signaling, primary screen, TLR/RLR signaling modifier project, cell-based, Sendai virus stimulus, luciferase, 10K MLSCN set (AID 602276).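 Also: firefly luciferase from ISG56 promoter only with Renilla not read in this screen; 0% = Sendai virus plus DMSO and 100% = medium plus DMSO without virus.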 The following applies: HEK293 RL24 IRF3 luciferase reporter, at 10 µM, stronger effect = higher value. For orientation: In a reporter assay the amount or activity of a reporter protein is the signal.
Test [8] can be described thus: inhibitors of poly I:C-induced TLR3 signaling, primary screen, cell-based, poly I:C stimulus, luciferase, 10K MLSCN set (AID 602277;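 active = inhibition of the reporter signal at or above 50%; inactive = inhibition below 50%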). Particulars: HEK293-TLR3 RL24 IRF3 luciferase reporter, at 10 µM, stronger effect = higher value.

Sequence of Voltage-gated potassium channel subunit beta-2 (Rattus norvegicus) (P62483 whole entry, looked up): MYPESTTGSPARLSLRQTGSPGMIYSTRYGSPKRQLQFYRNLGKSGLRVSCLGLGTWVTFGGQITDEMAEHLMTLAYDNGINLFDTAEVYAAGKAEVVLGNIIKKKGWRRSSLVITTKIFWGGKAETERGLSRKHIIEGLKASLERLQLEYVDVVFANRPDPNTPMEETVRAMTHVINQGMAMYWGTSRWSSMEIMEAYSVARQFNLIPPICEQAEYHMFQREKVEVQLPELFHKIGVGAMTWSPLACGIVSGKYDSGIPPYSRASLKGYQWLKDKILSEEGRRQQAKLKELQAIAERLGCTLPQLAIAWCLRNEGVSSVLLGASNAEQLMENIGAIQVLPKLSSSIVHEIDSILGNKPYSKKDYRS

The inhibition is the change of the read-out against control, counted positive when it falls. Regarding `CC(=O)c1coc2ccc(OCC(=O)O)cc12`, in test [1], the cell count worked out at 678. Also, the inhibition in test [1] is -11.2% (inactive); in test [3] it was -42.3% (inactive); in test [7] it was 6.78% (inactive); in test [8] it was 15.6% (inactive). The inhibition of aggregation in test [2] is -4.6% (inactive). The nuclei count in test [2] and in test [3] was 110% throughout. The fluorescence slope in test [4] was -0.598 (inactive). Moreover, in test [5], the NADPH fluorescence slope is -4.1e-05 (inactive). In test [6], the slope was 0.00474 (inactive).

`CN(C)c1ccc(/C=C/c2ccncc2)cc1`: the cell count in test [1] stood at 311. Further, the inhibition in test [1] is -5.5% (inactive); in test [3], -76.4% (inactive); in test [7], -62.5% (inactive); in test [8], -181% (inactive). In addition, the inhibition of aggregation in test [2] was 22.3% (inactive). Also, the values for the nuclei count in test [2] and in test [3] were 83.5% and 87.8%, respectively. Further, the fluorescence slope in test [4] was -0.382 (inactive). Further, in test [5], the NADPH fluorescence slope is 1.7e-05 (inactive). In addition, the slope in test [6] was 0.00338 (inactive).

On to `O=C(CSc1nnc(-c2ccncc2)n1-c1ccc(F)cc1)NC(=O)NCc1ccco1`, for which the cell count in test [1] stood at 537. Besides, the inhibition was -13.7% (inactive) in test [1], -65.7% (inactive) in test [3], 10.1% (inactive) in test [7] and 15.2% (inactive) in test [8]. The inhibition of aggregation in test [2] was -9.8% (inactive). For the same compound, the nuclei count turned out to be 100% in test [2] and 149% in test [3]. For the same compound, in test [4], the fluorescence slope is -0.46 (inactive). The NADPH fluorescence slope in test [5] is -0.000317 (inactive). Moreover, the slope in test [6] is 0.00513 (inactive).

As for `CCOC(=O)c1cc2sc(C)cc2n1CC(=O)NCc1ccc(F)cc1`, in test [1], the cell count is 560. The inhibition in test [1] is -19.6% (inactive); in test [3] it was -35.8% (inactive); in test [7], 6.92% (inactive); in test [8] it was 16.7% (inactive). Also, the inhibition of aggregation in test [2] was -31% (inactive). In addition, the nuclei count in test [2] was found to be 98.7%; in test [3], 124%. Also, the fluorescence slope in test [4] was -0.382 (inactive). In addition, in test [5], the NADPH fluorescence slope is -4.5e-05 (inactive). Moreover, in test [6], the slope was 0.00466 (inactive).

Turning to `Cc1cccc(NC(=O)CC(C)(C)C)c1`, the cell count in test [1] was 349. Moreover, the inhibition in test [1] is -6.6% (inactive); in test [3], -1.1% (inactive); in test [7] it was 10.5% (inactive); in test [8], 6.01% (inactive). Also, the inhibition of aggregation in test [2] is 12% (inactive). Also, the nuclei count amounted to 95.6% in test [2] and 99.8% in test [3]. The fluorescence slope in test [4] was -0.369 (inactive). Further, in test [5], the NADPH fluorescence slope is 2.2e-05 (inactive). Also, the slope in test [6] was 0.00657 (inactive).

Take `C=CCN(C(=O)CNC(=O)c1ccco1)C(C(=O)NC1CCCCC1)c1ccccc1F` (centres undefined): the cell count in test [1] worked out at 398. The inhibition was -1.6% (inactive) in test [1], 5.7% (inactive) in test [3], -3.24% (inactive) in test [7] and 10.3% (inactive) in test [8]. For the same compound, the inhibition of aggregation in test [2] is 18.6% (inactive). The results for the nuclei count in test [2] and in test [3] were 106% and 101%, respectively. The fluorescence slope in test [4] was -0.612 (inactive). Further, the NADPH fluorescence slope in test [5] was 1.7e-06 (inactive). Also, the slope in test [6] is 0.00581 (inactive).

For `COc1ccccc1NC(=O)CSc1nnc(CC(=O)Nc2ccccc2)n1C`, the cell count in test [1] was found to be 455. Moreover, the inhibition in test [1] is 4.9% (inactive); in test [3] it was -44% (inactive); in test [7], 8.73% (inactive); in test [8], 20.7% (inactive). In test [2], the inhibition of aggregation is -6.2% (inactive). Moreover, the nuclei count turned out to be 89.5% in test [2] and 103% in test [3]. Also, the fluorescence slope in test [4] is -0.442 (inactive). For the same compound, in test [5], the NADPH fluorescence slope was 3.5e-06 (inactive). The slope in test [6] was 0.0033 (inactive).

For the compound `O=C(OCC(=O)N1CCC(Cc2ccccc2)CC1)c1ccc[nH]c1=O`, the cell count in test [1] is 496. In addition, the inhibition in test [1] is -25.6% (inactive); in test [3], -41.6% (inactive); in test [7] it was 3.7% (inactive); in test [8], 6.66% (inactive). Further, the inhibition of aggregation in test [2] was -14.9% (inactive). The nuclei count in test [2] was 107%; in test [3], 88.7%. Further, the fluorescence slope in test [4] was -0.341 (inactive). Further, in test [5], the NADPH fluorescence slope is -9.5e-06 (inactive). In addition, the slope in test [6] is 0.00527 (inactive).

Consider `COc1ccccc1NC(=O)C(C)NS(=O)(=O)c1ccc(F)cc1` (centres undefined), for which the cell count in test [1] came to 331. Moreover, the inhibition in test [1] is 2.8% (inactive); in test [3], -22.4% (inactive); in test [7] it was 3.7% (inactive); in test [8], 46.5% (inactive). For the same compound, the inhibition of aggregation in test [2] was -6.8% (inactive). Besides, the nuclei count in test [2] is 108%; in test [3], 100%. In test [4], the fluorescence slope is -0.476 (inactive). For the same compound, in test [5], the NADPH fluorescence slope is -3.4e-05 (inactive). The slope in test [6] was 0.00634 (inactive).
